MOR-DOR inv ag = inverse agonists of MOR-DOR heterodimerization, primary screen, cell-based, luminescence; Mu-type opioid receptor (Homo sapiens) + Delta-type opioid receptor (Homo sapiens), …; cell-based MOR-DOR heterodimer luminescence, inverse agonism; inhibition, % at 9.3 µM; 0.21% of 340,000 active; AID 504357, 2011; in the data active means inhibition above about 22%, passing the limit was not always enough;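 further: 0% = cells with DMSO and 100% = wells without cells with DMSO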
Target sequence (P35372 whole entry, looked up): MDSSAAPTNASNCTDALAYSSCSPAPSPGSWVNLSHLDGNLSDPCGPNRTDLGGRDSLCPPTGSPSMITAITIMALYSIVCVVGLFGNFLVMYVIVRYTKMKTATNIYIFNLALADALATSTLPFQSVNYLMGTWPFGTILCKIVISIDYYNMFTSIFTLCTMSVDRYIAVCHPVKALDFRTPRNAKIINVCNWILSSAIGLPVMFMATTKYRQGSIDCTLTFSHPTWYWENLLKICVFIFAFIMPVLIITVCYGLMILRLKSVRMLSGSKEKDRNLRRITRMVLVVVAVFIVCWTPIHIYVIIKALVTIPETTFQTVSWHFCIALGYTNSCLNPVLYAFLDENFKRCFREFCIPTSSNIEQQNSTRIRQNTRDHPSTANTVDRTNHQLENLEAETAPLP
Target sequence (P41143 whole entry, looked up): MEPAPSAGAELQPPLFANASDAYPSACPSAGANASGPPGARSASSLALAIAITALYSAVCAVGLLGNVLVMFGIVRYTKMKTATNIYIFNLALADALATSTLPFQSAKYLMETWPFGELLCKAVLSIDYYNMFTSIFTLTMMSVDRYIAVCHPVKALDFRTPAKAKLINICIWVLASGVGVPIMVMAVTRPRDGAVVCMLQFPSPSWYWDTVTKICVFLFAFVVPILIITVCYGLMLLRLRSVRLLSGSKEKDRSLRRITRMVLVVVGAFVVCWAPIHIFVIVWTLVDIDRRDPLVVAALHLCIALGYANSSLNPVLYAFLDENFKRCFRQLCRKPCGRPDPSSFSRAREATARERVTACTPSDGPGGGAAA
HTR5A inv ag = HTR5A inverse agonists in luminescence cell assay, primary screen, counter-screen for OPRM1-OPRD1 heterodimer inverse agonist project, full-deck HTS; 5-hydroxytryptamine receptor 5A (Homo sapiens), P47898; HTR5A cell line, inverse agonism; inhibition, % at 9.3 µM; 0.083% of 340,000 active; in the data active means inhibition mostly above about 23%, no sharp cut-off; inactive means mostly below about 18%;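 further: 0% = cells with DMSO and 100% = no-cell wells with DMSO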
MOR-DOR ag = agonists of OPRM1-OPRD1 heterodimerization, primary screen, cell-based, luminescence | Mu-type opioid receptor (Homo sapiens) + Delta-type opioid receptor (Homo sapiens), … | cells | activation, % at 9.3 µM | 0.3% of 340,000 active | AID 504326, 2011; in the data active means activation above about 18%;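 further: 0% = vehicle-treated cells and 100% = reference agonist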
HTR5A ag = HTR5A agonists in luminescence cell assay, primary screen, counter-screen for OPRM1-OPRD1 heterodimer agonist project, full-deck HTS | 5-hydroxytryptamine receptor 5A (Homo sapiens), P47898 | cell-based | activation, % at 9.3 µM | 0.61% of 340,000 active | AID 504692, 2011; in the data active means activation mostly above about 9.5%, no sharp cut-off; inactive means mostly below about 7.6%;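 further: 0% = cells with vehicle only and 100% = reference agonist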
The depositor's hits bear a star. The list is not random: actives were taken first. Their share in the collection is about 1.1%.

SMILES	MOR-DOR inv ag	HTR5A inv ag	MOR-DOR ag	HTR5A ag
COc1ccc(S(=O)(=O)N2CCOCC2)cc1NC(=O)CSc1ncccn1	7.7	-44.3	-1.5	10.8*
Cc1cc(OCC(=O)Nc2ccncc2)cc(C)c1Br	-23.6	-1.0	4.0	12.6*
COc1ccc(CN2CCN(C(C)C(=O)N3CCc4ccccc43)CC2)cc1OC (stereo unspecified)	-5.5	-6.7	0.8	-1.0
CCCC1(C(=O)O)NC(c2ccccc2O)C2C(=O)N(c3cccc(Cl)c3)C(=O)C21 (stereo unspecified)	15.6	-41.5	-3.1	13.9*
CCN(c1ccccc1)S(=O)(=O)c1ccc(C(=O)Nc2ccc(C)cn2)cc1	-18.4	-9.0	3.4	3.6
N#Cc1ccc(Oc2ccc(NC(=O)C3CC=CCC3C(=O)O)cc2)cc1 (stereo unspecified)	2.2	10.0	-0.4	-1.1
O=C(COC(=O)CCN1C(=O)c2ccccc2C1=O)Nc1ccccc1[N+](=O)[O-]	7.2	-38.3	-1.4	10.6*
Cc1cc(OCC(=O)NNC(=S)NCC2CCCO2)cc(C)c1Cl (stereo unspecified)	9.5	24.2	-2.3	-9.4
c1ccc(-c2cnn3nnnc3n2)cc1	-4.1	-25.5	0.7	12.4*
CCN(c1ccc(C)cc1C)S(=O)(=O)c1nnc(NC(=O)C(C)(C)C)s1	-26.5	-38.3	5.6	9.9*
CC(=O)N1CCN(S(=O)(=O)c2ccc3c(c2)CCC(=O)N3)CC1	-4.3	4.3	1.1	-1.8
Cc1ccc(C(=O)NC(C)c2ccc(F)cc2)cc1 (stereo unspecified)	1.7	0.7	-0.3	-0.2
O=C(OCC(=O)N1CCCCC1)c1cc(=O)[nH]c2ccccc12	-0.1	17.0	0.0	12.8*
CN(CC(=O)N(CCO)Cc1ccccc1)S(=O)(=O)c1ccc2c(c1)c(=O)n(C)c(=O)n2C	17.2	11.6	-3.4	2.1
CCCCOC(=O)Cn1c(=O)n(CC(=O)OCCCC)c2ccccc21	-11.3	-5.2	2.7	2.1
CCN(Cc1ccccc1)C(=O)C(=O)c1cn(CC(=O)N2CCCC2)c2ccccc12	17.3	5.7	-2.5	0.2
O=C1c2ccccc2-c2onc3ccc(N4CCCC4)c1c23	-97.2	-3.5	18.9*	6.3
Cc1nn(-c2ccccn2)c2c1C(c1ccccc1Cl)C1=C(N2)c2ccccc2C1=O (stereo unspecified)	25.9*	-13.4	-3.8	3.5
Cc1ccc(OCC(=O)NNC(=S)NC(=O)C(C)(C)C)c(Br)c1	26.5	-2.1	-5.3	0.7
OCCN1CCN(c2ncnc3c2c(-c2ccccc2)cn3-c2ccc(F)cc2)CC1	45.0*	44.2*	-9.5	-17.1
CC1CC(C)CN(CC(=O)N2CCCc3c2c(=O)oc2ccc(OCc4ccccc4)cc32)C1 (stereo unspecified)	-28.0	-2.2	4.7	6.8
CCCCn1c(N)c(N(CC(C)C)C(=O)C2CC(=O)N(Cc3ccco3)C2)c(=O)[nH]c1=O (stereo unspecified)	16.6	2.7	-2.4	2.9
C[C@H](C[C@H](O)[C@H]1OC1(C)C)C1=C2C[C@H](O)C3[C@@]4(C)CCC(=O)C(C)(C)C4CC[C@]3(C)[C@@]2(C)CC1 (stereo partly specified)	-72.1	-5.0	12.5	1.7
COC(=O)C1=C(C)N(Cc2ccccc2)C(=NCc2ccccc2)N[C@H]1c1cccc(C(F)(F)F)c1	-83.5	-76.3	15.5	13.3*
COC(=O)c1nc2nc(C)cc(C(F)(F)F)n2n1	-6.4	-7.1	1.1	2.6
SMILES	MOR-DOR inv ag	HTR5A inv ag	MOR-DOR ag	HTR5A ag
CC(=O)Nc1ccc(-n2c(C)nc(=O)c(-c3ccccc3)c2C)cc1	9.7	-3.7	-1.8	10.4*
C/C(=N/N=C/c1ccccc1O)c1ccccc1O	6.8	-36.9	-1.5	10.3*
CC(C)Cn1c(N)c(C(=O)NCC2CCCO2)c2nc3ccccc3nc21 (stereo unspecified)	44.2*	10.9	-10.5	-4.4
CC(=O)N(C)c1ccc(NC(=S)Nc2cccc3ccccc23)cc1	-36.0	-24.0	7.0	14.2*
O=C(Nc1cccc(-c2cnc3ccccc3n2)c1)c1cccc(NC(=O)c2ccco2)c1	-265.4	-53.0	51.1*	13.8*
N#CC1C(=O)NC(c2ccccc2)=CC1c1ccccc1 (stereo unspecified)	69.0*	52.1*	-13.8	-13.4
O=C(CCn1c(=S)[nH]c2ccccc2c1=O)N1CCCCC1	12.5	-35.1	-2.5	9.4*
O=C(CSc1ncn[nH]1)Nc1ccc(Cl)c(Cl)c1	15.7	5.8	-3.1	8.7*
CC(C)(C)OC(=O)C(C1NC(C(=O)O)C(C)(C)S1)N1C(=O)c2ccccc2C1=O (stereo unspecified)	13.1	0.1	-2.5	0.0
COc1cc(N2CCC(O)CC2)ccc1Nc1nnc(Cl)c(Nc2ccccc2S(C)(=O)=O)n1	6.3	25.9*	-1.1	-8.8
O=C(CN1C(=O)/C(=C/c2ccccc2)SC1=S)NC1C=CS(=O)(=O)C1 (stereo unspecified)	7.1	-16.1	-1.3	12.5*
C/C(=N\NC(=O)CNC(=O)c1cccc(F)c1)c1ccc2ccccc2c1	7.5	9.4	-1.2	-3.5
c1ccc2c(c1)NC1(CCCCC1)n1c-2nc2ccccc21	-6.2	12.8	1.1	13.7*
COC(=O)C1=C(C)N(Cc2ccccc2)C(=NCc2ccc(OC)cc2)N[C@H]1c1cccc(F)c1	-25.5	-15.4	4.4	5.7
CCn1c(SCC(=O)Nc2sccc2C(N)=O)nnc1C1CC1	4.2	-31.5	-1.0	12.8*
Nc1[nH]c(=O)nc(Nc2ccccc2)c1N=O	5.0	-1.9	-0.9	-2.4
Cc1ccc2nc(C)cc(C(=O)OCC(=O)c3ccc(Cl)c([N+](=O)[O-])c3)c2c1	79.3*	40.6*	-19.1	-8.9
O=C1N/C(=C\c2ccc(O)cc2)C(=O)c2ccccc21	-33.1	17.5	5.8	12.0*
O=C1Nc2ccccc2C1(c1ccccc1)c1ccccc1	-170.1	-64.4	29.3*	39.1*
Cc1onc(-c2ccccc2)c1C(=O)N/N=C/c1c(F)cccc1Cl	4.1	8.3	-0.8	0.6
CCCN(CC(=O)Nc1ccccc1C)C(=O)COC(=O)c1cnc(C)cn1	-3.7	-27.9	0.7	10.3*
CC1Oc2ccccc2N(CC(=O)Nc2ccc(F)cc2)C1=O (stereo unspecified)	12.6	-40.3	-2.7	10.9*
CCOc1cccc(/C=C/c2ccc3cccc(O)c3n2)c1O	-28.9	18.2	5.6	-5.0
Cc1cccc(NS(=O)(=O)c2cccc(C(=O)NCC(c3ccc(F)cc3)N3CCOCC3)c2)c1 (stereo unspecified)	4.7	-19.0	-1.1	6.9
Cc1cc([N+](=O)[O-])ccc1NC(=O)c1csc(C)c1C	1.5	-0.8	-0.3	13.3*
CCn1c(=O)c(C(=O)CN(C)CC(=O)Nc2ccccc2Br)c(N)n(Cc2ccccc2)c1=O	-10.7	1.1	2.2	2.4
O=C(CN1C(=O)NC(c2ccc(F)cc2)C1=O)Nc1ccc2c(c1)OCCO2 (stereo unspecified)	18.8	-6.4	-4.7	2.5

High-throughput results: PubChem, The Scripps Research Institute Molecular Screening Center
